Results: PubChem BioAssay AID618 (Sanford-Burnham Center for Chemical Genomics, 2007)
About 540 (0.62%) of roughly 87,000 compounds were called active. No rule for the calls is given here. The list comes from a sample in which actives are over-represented; it also holds similar structures and randomly drawn compounds. Measured potencies and affinities stand elsewhere.

Assay: MT1-MMP gene expression reporter suppression – cell-based, luciferase reporter, luminescence (AID 618);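 also: actives suppress MT1-MMP promoter-driven transcription so potencies describe inhibitors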
Conditions: MT1-MMP promoter luciferase reporter cells

Row | Compound | outcome
1 | CCOC(=O)Nc1sc(C(=O)N(CC)CC)c(C)c1C(=O)OCC | inactive
2 | COc1ccc(-c2cc3nc(C)cc(C)n3n2)cc1 | inactive
3 | COc1ccccc1N1CCN(C(=O)CN(c2cc(C)cc(C)c2)S(C)(=O)=O)CC1 | inactive
4 | O=C(O)c1ccc(COc2ccc(Cl)cc2)o1 | inactive
5 | O=c1c2ccccc2cnn1-c1ccc(Br)cc1 | inactive
6 | Cc1cc(C)c2c(N)c(C(=O)NC3CC3)sc2n1 | inactive
7 | Cc1cc(NCCCN2CCOCC2)n2ncc(-c3ccccc3)c2n1 | inactive
8 | C#CC[N+]1(CC#Cc2ccccc2)CCOCC1 | inactive
9 | Oc1c(CN2CCOCC2)cc(COCc2ccccc2)c2cccnc12 | inactive
10 | C=CCNc1nc(N(c2ccccc2)c2ccccc2)nc(-n2ccnc2)n1 | inactive
11 | Cc1ccc(C(=O)N/N=C/c2sc(=O)n(Cc3cccc(C(=O)O)c3)c2Cl)cc1 | inactive
12 | Cc1nn2cc(-c3ccc(Cl)cc3)nc2s1 | active
13 | CCCc1cc2c(n1CCc1ccc(Cl)cc1)C(C)C1CN(C(=O)c3ccccc3)C(C)(C(=O)OC)C21 (centres undefined) | inactive
14 | COC(=O)CCn1nnc(-c2cccs2)n1 | inactive
15 | c1ccc(-c2noc(C3CCCCC3)n2)nc1 | inactive
16 | CCCCCOc1ccc(Br)cc1/C(C)=N/NC1=NCCN1 | active
17 | O=C(CSc1ccc(-c2nc3ccccc3[nH]2)cn1)N1CCN(C(=O)c2ccco2)CC1 | inactive
18 | CCCc1ccc(-c2ccc(C(=O)O)cc2)nc1 | inactive
19 | O=C(NC1CCN(Cc2ccccc2)CC1)C1CCN(S(=O)(=O)c2cccc3cccnc23)CC1 | inactive
20 | C=CCNc1nc(-c2ccccc2)nc(-n2ccnc2)n1 | inactive
21 | CCOc1cc(-c2noc(N)c2C(=O)OC)cc(OCC)c1OCC | inactive
22 | CCCCc1ccc(Nc2nc(CCC)cc(=O)[nH]2)cc1 | inactive
23 | O=C(CCl)N(c1ccc(Cl)cc1)c1c[nH]c2ccccc12 | active

Row | Compound | outcome
24 | Cc1ccc(NC(=O)c2noc3c2CCCCC3)cc1C | inactive
25 | O=C(Nc1cnc2ccccc2c1)c1ccncc1 | inactive
26 | CCOc1ccc(CCNC(=O)C(O)c2ccccc2)cc1 (centres undefined) | inactive
27 | Clc1ccc(-c2nnc(NC3=NCCCCC3)o2)cc1 | active
28 | O=C(O)C1CCCCC1C(=O)NC1CCCCC1 (centres undefined) | inactive
29 | Cc1c(N/C=C/C(=O)c2ccc(Cl)cc2)c(=O)n(-c2ccccc2)n1C | inactive
30 | COC(=O)Cc1ccc(NC(=O)c2ccc(Br)o2)cc1 | inactive
31 | CCCCS(=O)(=O)/C=C/[C@H]1[C@H](S(=O)(=O)CCCC)[C@H]2C=C[C@@H]1C2 | inactive
32 | COCCn1c(C)cc(C(=O)COc2nc3ccccc3nc2C)c1C | inactive
33 | Cn1c(=O)c2c(nc(SCC(=O)NCc3ccc4c(c3)OCO4)n2Cc2ccc(F)cc2)n(C)c1=O | inactive
34 | Clc1ccc(-c2nnc(-c3ccccc3)o2)c(Cl)c1 | inactive
35 | CN(C)CC(C(=O)c1ccccc1)c1ccccc1 (centres undefined) | active
36 | CCCC1=Nc2cc(C(=O)NCCCOC(C)C)ccc2Sc2ccccc21 | inactive
37 | CC(C)(C)C(=O)/C(=C\c1ccc([N+](=O)[O-])cc1)n1cncn1 | active
38 | Cc1cc(S(=O)(=O)N(Cc2ccc(F)cc2)CC2CCCO2)ccc1-n1cnnn1 (centres undefined) | inactive
39 | Cc1ccc(NC2=C/C(=N\S(=O)(=O)c3cccs3)c3ccccc3C2=O)c(C)c1 | inactive
40 | c1ccc(-c2noc(-c3ccncc3)n2)nc1 | inactive
41 | COCCn1c(C)cc(C(=O)COC(=O)c2ccc(-n3nc(C)cc3C)cc2)c1C | inactive
42 | CC(=O)NCCSCCNC(C)=O | inactive
43 | O=C(C1c2ccccc2Oc2ccccc21)N1CCN(c2ccc(Cl)cc2)CC1 | inactive
44 | CC(C)N(CCCNC(=O)CC1Oc2ccccc2NC1=O)Cc1ccccc1 (centres undefined) | inactive
45 | COc1ccc(N=C2NN=C(c3ccc4c(c3)OCCO4)CS2)cc1 | inactive
46 | Cc1ccc(-c2nc3cc(NC(=O)C(C)C)ccc3o2)cc1C | inactive

Row | Compound | outcome
47 | NC(=O)c1ccccc1N/C=C/C(=O)c1ccc(Cl)cc1 | inactive
48 | O=C(Oc1ccc(Br)cc1)c1cncc(Br)c1 | inactive
49 | Cc1csc2ncc(C(=O)Nc3ccc(C(F)(F)F)cc3)c(=O)n12 | inactive
50 | Cc1cccc(CSC2=NCCN2C(=O)c2ccco2)c1 | inactive
51 | O=C(NCCOc1ccccc1)c1ccc2c(c1)OCO2 | active
52 | Nc1nonc1C(=Nc1ccccc1)NO | inactive
53 | COc1ccc(N/N=C(\C=N\O)C(=O)c2ccc(OC)cc2)cc1 | active
54 | CCOC(=O)CSC1=C(C#N)C(c2ccc(C)s2)CC(=O)N1 (centres undefined) | active
55 | Cc1ccc(NC(=O)CS(=O)CC(=O)NCC2OCCc3ccccc32)c(C)c1 (centres undefined) | inactive
56 | CCOc1ccc(N(CC(=O)NCC2CCCO2)S(=O)(=O)c2ccc(SC)cc2)cc1 (centres undefined) | inactive
57 | COc1ccc(OC)c(Nc2cc(-c3ccccc3)nc(N)n2)c1 | active
58 | CCN1C(=O)/C(=C2\C=Cc3ccccc3N2CC)OC1=S | inactive
59 | COc1ccc(NC(=O)/C(Cl)=C(/Cl)S(=O)(=O)Cc2ccccc2)cn1 | active
60 | O=C(CCC(=O)c1ccc(F)cc1)Nc1cccnc1 | inactive
61 | NC(=O)CSc1nnnn1-c1ccc2c(c1)OCCO2 | inactive
62 | Cc1cc(NC(=O)CS(=O)(=O)c2cn(Cc3ccc(F)cc3)c3ccccc23)no1 | inactive
63 | Cc1ccc(C(=O)Nc2ccc(CC(=O)O)cc2)o1 | inactive
64 | CC1CCN(C(=O)COc2ccccc2F)CC1 | inactive
65 | NC(=O)C1(N2CCCCC2)CCN(c2nc(-c3ccccc3)cs2)CC1 | inactive
66 | COC(=O)c1ccc(OC(=O)c2ccc(OC)c(OC)c2)c(OC)c1 | inactive
67 | O=C(Nc1ccc(NC(=O)C2CCCCC2)cn1)c1ccco1 | active
68 | COc1ccccc1C(=O)Nc1ccc2c(c1)OCCO2 | inactive
69 | c1ccc2c(-c3nc(-c4ccncc4)no3)cccc2c1 | inactive

Row | Compound | outcome
70 | COc1cc(OC)cc(-c2nc3cc(C)ccc3o2)c1 | inactive
71 | CCN(CC)CCCNC(=O)c1cc(-c2ccc(Cl)cc2)on1 | inactive
72 | CCC(C)(C)n1nnnc1C(c1ccc2ncccc2c1)N1CCN2CCCC2C1 (centres undefined) | inactive
73 | Cc1ccc2c(c1)c1c3n2CCCNC3CCC1 (centres undefined) | inactive
74 | O=C(c1ccco1)N1CCN(C(=O)N2c3ccccc3Sc3ccccc32)CC1 | active
75 | CNS(=O)(=O)c1ccc(Oc2ccc(S(=O)(=O)NC)cc2)cc1 | inactive
76 | Cc1ccc(C)c(SCC(=O)OCC(=O)Nc2ccc(S(=O)(=O)N3CCOCC3)cc2)c1 | inactive
77 | c1ccc(C2CC(c3ccccc3)n3ncnc3N2)cc1 (centres undefined) | inactive
78 | Nc1nc2ccc(-c3nc4ccccc4o3)cc2s1 | inactive
79 | Cc1oc(-c2ccccc2)cc1C(N)=O | inactive
80 | COc1ccc(NC(=S)N/C(=N/CS(=O)(=O)c2ccccc2)c2ccccc2)cc1 | inactive
81 | Cc1ccc(O)c(C(=O)CC(=O)c2cccc(F)c2)c1 | inactive
82 | COc1ccc(Nc2nc(N3CCCC3)c3ccccc3n2)cc1 | inactive
83 | CC1CCc2nc(NC(=O)Cc3cccs3)sc2C1 (centres undefined) | inactive
84 | CNC(=O)[C@@]1(Cc2ccccc2)C=C[C@@H](C)N1C(=O)OC | inactive
85 | COc1ccc2nc(-c3ccccc3)[nH]c2c1 | active
86 | Cc1cc(C(=O)Cn2nnc(-c3ccc(Cl)cc3)n2)c(C)n1CC1CCCO1 (centres undefined) | inactive
87 | COC(=O)c1sc(NC(=O)COc2ccc(OC)cc2)nc1C | inactive
88 | O=C(c1cccs1)N1CCc2ccccc21 | inactive
89 | Nc1nonc1C(=O)NCCNCc1ccccc1OCc1ccccc1F | inactive
90 | CC(C)c1ccc(OCc2nc(-c3ccccn3)no2)c(Br)c1 | inactive
91 | COc1ccc(-c2nsc3c(N4CCCC4)ncnc23)cc1 | active
92 | COc1cccc(CSc2nc3sc(C)c(C)c3c(=O)n2Cc2ccco2)c1 | inactive

Row | Compound | outcome
93 | Cc1nc2ccc(N)cc2s1 | inactive
94 | Cc1ccc2c(c1)CCCN2C(=O)C1CCCO1 (centres undefined) | inactive
95 | Cc1cccc(N2CCN(C(=O)c3ccncc3)CC2)c1C | inactive
96 | CN(C)CCNC(=O)c1coc(=O)c(Br)c1 | inactive
97 | Cc1ccc(C)c(OCCCCn2ccnc2)c1 | inactive
98 | COc1ccc(NC(=O)NCCCN2CCc3ccccc3C2)cc1 | inactive
99 | CCCCCCc1ccc(OCC(=O)O)cc1OCC(=O)O | inactive
100 | Cc1nc2ncnn2c(Nc2ccc3c(c2)OCO3)c1Cc1ccccc1 | inactive
101 | COc1ccc(OC)c(S(=O)(=O)NC2CCCCC2)c1 | inactive
102 | O=C1[C@@H]2C(c3ccccc3Cl)=NO[C@@H]2C(=O)N1Cc1ccccc1 | inactive
103 | Cc1ncc(S(=O)(=O)c2ccccc2)c(-c2ccc(Cl)cc2Cl)n1 | inactive
104 | Fc1ccccc1-c1nc(-c2ccccc2)no1 | inactive
105 | COc1ccc(-c2nc(-c3ccc(Br)cc3)no2)c(OC)c1 | inactive
106 | CCOC(=O)c1nn(-c2cc(C(=O)OC)cc(C(=O)OC)c2)cc1O | inactive
107 | O=C(Nc1ccc2c(c1)OCCO2)c1cccnc1 | inactive
108 | COc1ccccc1/C=N/n1c(C)nnc1-n1nc(C)cc1C | inactive
109 | CCc1nc(OCC(=O)c2ccccc2)c(C#N)c2c1COC(C)(C)C2 | inactive
110 | COC(=O)CNC(=O)[C@@]1(C)C=C[C@@H](Cc2ccccc2)N1C(=O)OC | active
111 | CC1CCN(S(=O)(=O)c2ccc3c(c2)C(=NO)c2cc(S(=O)(=O)N4CCC(C)CC4)ccc2-3)CC1 | inactive
112 | COCCn1c(C)cc(C2=NNC(=Nc3ccc(Cl)cc3Cl)SC2)c1C | inactive
113 | CCOc1ccc(-c2nc(-c3ccncc3)no2)cc1OCC | inactive
114 | COc1cc(/C=N/O)ccc1OCc1ccc(C(=O)O)cc1 | active
